A selection: hits, their analogues and other compounds. The true share with any hit is near 12%.
L3MBTL1 block: L3MBTL1 (human) inhibition; Q9Y468; Potency, µM (top dose mostly 57.1 µM), without a hit: at the top dose activity, negative = inhibition, actives largely listed as inhibitors; AlphaScreen L3MBTL1–H3K9me1 peptide binding; hit rate 0.66% among 230,000; further: on the % scale 0 is the no-effect control and ±100 the full control effect; nearly all actives have a fitted effect of over 60% in size
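Displacement of a biotinylated histone H3(1-15) peptide monomethylated at Lys9 (75 nM) from L3MBTL1 (50 nM) was measured by AlphaScreen after a 30 min room-temperature compound incubation; cefsulodin titration served as intraplate control.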
HP1b chromo inh: blocks HP1-beta chromodomain binding to methylated histone tails | AlphaScreen HP1-beta / biotin-H3K9me3 peptide binding | Potency, µM (series often up to 114 µM), inactives show at the top dose activity change, negative = inhibition, most hits filed as inhibitors | hit rate 0.56% among 390,000 | AID 540317; further: nearly all actives have a fitted effect of over 70% in size
Target sequence (P83916 whole entry, looked up): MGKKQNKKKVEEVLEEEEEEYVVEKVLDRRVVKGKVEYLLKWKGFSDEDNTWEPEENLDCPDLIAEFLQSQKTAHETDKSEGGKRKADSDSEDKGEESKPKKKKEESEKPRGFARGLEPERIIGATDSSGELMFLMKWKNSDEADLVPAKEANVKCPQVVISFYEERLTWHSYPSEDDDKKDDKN
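AlphaScreen: HP1-beta (50 nM) preformed 30 min with biotin-H3(1-18)K9me3 peptide (50 nM) in PBS pH 7.4, 0.01% Tween-20. Compound added for 30 min at RT, then streptavidin donor/nickel chelate acceptor beads (10 ug/mL) for 30 min.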
JMJD2A Tudor: inhibitors of human JMJD2A Tudor domain. hit rate 4.4% among 390,000. AID 504339. O75164. AlphaScreen JMJD2A-Tudor / H3K4me3 peptide binding. Potency, µM (titrated, usually from 114 µM), for the others: at the top dose activity change, negative = inhibition, most hits filed as inhibitors; further: on the % scale 0 is the no-effect control and ±100 the full control effect; nearly all actives have a fitted effect of over 50% in size
BAZ2B block: blocks human BAZ2B; AlphaScreen BAZ2B-H3K14Ac peptide displacement; Potency, µM (highest dose often 114 µM), inactives show at the highest dose activity change, negative = inhibition, most hits filed as inhibitors; hit rate 4.4% among 360,000; further: on the % scale 0 is the no-effect control and ±100 the full control effect; nearly all actives have a fitted effect of over 60% in size
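Compounds, titrated to a top concentration of 110 uM, were incubated 30 min at room temperature with preformed BAZ2B/acetyl-K14 H3 peptide complex (50 nM each). Proximity signal was measured by AlphaScreen after 20 min with beads.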
Sfp PPTase inh: blocks B. subtilis Sfp PPTase activity | Q9F4F7 | Biochemical Sfp PPTase activity, qHTS | Potency, µM, inactives show largest response in the series, negative = inhibition, most hits filed as inhibitors | hit rate 3.5% among 310,000 | AID 1490;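 further: the enzyme is Sfp with the accession as filed and its product quenches rhodamine fluorescence; 0% = enzyme reaction without inhibitor and -100% = no enzyme wells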
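After 15 min at room temperature with compound, 15 nM Sfp received 5 uM rhodamine-CoA plus 12.5 uM BHQ-2-ybbR (50 mM Hepes pH 7.6, 10 mM MgCl2). Rate came from the fluorescence difference over 30 min, ex 525/em 598 nm.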
G9a block: inhibitors of human histone lysine methyltransferase G9a; Q96KQ7; G9a H3K9 monomethylation, AlphaScreen, 2 h; Potency, µM (doses to about 102 µM), for inactives: at the highest dose activity, negative = inhibition, usual class: inhibitors; hit rate 8.8% among 350,000; AID 504332; further: on the % scale 0 is the no-effect control and ±100 the full control effect; nearly all actives have a fitted effect of over 75% in size
Target sequence (Q96KQ7 913-1193 limits assumed): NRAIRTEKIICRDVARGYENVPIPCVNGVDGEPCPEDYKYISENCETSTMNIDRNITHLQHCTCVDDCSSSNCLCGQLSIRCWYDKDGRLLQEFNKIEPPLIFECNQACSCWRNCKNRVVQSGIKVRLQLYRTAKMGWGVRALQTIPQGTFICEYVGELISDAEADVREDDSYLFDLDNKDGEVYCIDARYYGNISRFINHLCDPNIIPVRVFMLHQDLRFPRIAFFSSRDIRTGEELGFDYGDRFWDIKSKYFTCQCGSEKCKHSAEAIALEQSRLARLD
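G9a (20 nM) preincubated 15 min RT with compounds, then 500 nM biotinylated H3K9 peptide and 20 uM SAM added; 2 h RT reaction. Monomethyl-H3K9 product detected by AlphaScreen with anti-H3K9me1 antibody, streptavidin donor and anti-rabbit IgG acceptor beads.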
Numbers without * were called inactive; ? = inconclusive; . = no result given; [ ] = another dose, or the depositor's remark. The call rests on the fitted dose curve; in most records, active means well fitted curve in the direction sought with a large enough effect; inconclusive means small, poorly fitted or top-dose-only effect, or another doubt; inactive means no such curve, though single readings can be large; an effect the other way counts as inactive or inconclusive. Potency means the concentration at half of the fitted maximal effect.

SMILES	L3MBTL1 block	HP1b chromo inh	JMJD2A Tudor	BAZ2B block	Sfp PPTase inh	G9a block
Cc1ccc(-n2nc(C)c(NC(=O)COC(=O)c3ccccc3NCCO)c2C)cc1	5.2%	22.2%	-4.1%	12.5%	.	50.1µM*
O=C(/C=C/c1cccc(Cl)c1)NCCCN1CCOCC1	.	38.6%	0.0%	0.8%	20.9%	-3.0%
COc1cc2c(cc1OC)C(COc1cc(C)cc(C)c1)N(C(=O)c1ccc(S(=O)(=O)N3CCCC3)cc1)CC2 (stereo unspecified)	.	8.7%	-25.7%	-20.0%	.	-41.7%[59 µM]
O=C(NC(=S)Nc1ccc(CN2CCOCC2)cc1)c1ccc2c(c1)OCCO2	.	?	?	?	?	44.7µM*
COc1ccc(C2Nc3ccccc3C(=O)N2Cc2ccccc2)cc1COc1ccccc1F (stereo unspecified)	.	15.5%[57 µM]	2.3%[57.1 µM]	.	.	.
C(=N\Nc1nc2ccccc2[nH]1)/c1c[nH]c2ccccc12	-15.3%	?	44.7µM*	44.7µM*	?	3.7%[59 µM]
COc1ccc(C2C3=C(CC(C)(C)CC3=O)Oc3ncn(CC(C)C)c(=N)c32)cc1 (stereo unspecified)	-8.8%	32.2%	-11.1%	-36.4%[57.1 µM]	18.2%	27.8%[59 µM]
O=c1[nH][nH]c(C(F)(F)F)c1C=Nc1ccc(Cl)cc1	0.3%	4.8%	-30.3%	-6.7%	-1.7%	-24.0%[12.7 µM]
CC(=C/c1ccco1)/C=N/N1CCN(c2ccccc2)CC1	-24.8%	20.1%	11.6%	?	16.8%	-8.1%
COc1ccc(NS(=O)(=O)c2cc(N)ccc2N2CCOCC2)cc1	.	-16.5%	-24.8%	-14.7%	-18.2%	15.8µM*
COc1cccc(CNC(=O)CCn2cnc3ccccc3c2=O)c1	.	-11.1%[57 µM]	?	?	.	-16.9%[59 µM]
CON(C)S(=O)(=O)c1cccc(C(=O)Nc2ccc(S(=O)(=O)NC3=NCCCCC3)cc2)c1	-12.3%	10.9%	-4.1%	7.8%	.	50.1µM*
O=C1c2ccccc2C(=O)c2cc(N3CCCCC3)ccc21	.	?	12.6µM*	.	.	.
Cc1nc([N+](=O)[O-])c(Br)n1CC(=O)c1ccc(Cl)cc1	.	25.3%	-24.2%	-1.9%	4.7%	50.1µM*
CCOC(=O)C(=O)Cc1nc2ccccc2s1	-0.4%	13.7%	-29.5%	?	1.5%	50.1µM*
O=c1cc(CO)oc(C(Nc2ccccn2)c2ccsc2)c1O (stereo unspecified)	-7.9%	.	.	?	22.4µM*	2µM*
Oc1ccc(-c2csc(-c3cccnc3)n2)c(O)c1	1.3%	21.8%	-23.8%	.	1.2%	-4.6%
CCOC(=O)c1cnc(-n2nc(C)cc2C)nc1Nc1ccc(O)cc1	-13.6%	30.9%	-9.8%	-16.1%	0.1%	?
NS(=O)(=O)c1ccc(NC(=O)CN2CCN(S(=O)(=O)c3ccc(F)cc3)CC2)cc1	.	10.8%	14.1µM*	-13.4%	13.1%	17.8%
Cc1ccccc1-n1cc(-c2ccc(Br)cc2)nc1SCC(N)=O	-5.8%	-9.7%	?	?	-5.4%	-38.7%[59 µM]
CCOc1ccc(S(=O)(=O)Nc2cc(Sc3ncn[nH]3)c3oc(=O)sc3c2)cc1	-29.7%	.	.	?	7.94µM*	31.6µM*
O=C(COc1ccc2ccccc2c1)N/N=C/c1ccccn1	2.8%	?	?	9.2%	?	17.1%[0.501 µM]
CCOc1ccc(-c2cc(NC(=O)c3ccccc3)c(C(=O)OC)s2)cc1	.	56.4%	11.7%	10.7%	.	1.6%[59 µM]
COc1cccc(-c2cc(NCc3ccccc3)ncn2)c1	.	.	.	.	4.8%	-4.1%[0.501 µM]
Cc1cc(C(=O)CN2CCCC2)c(C)n1-c1ccc(Cl)cc1	.	4.8%	-32.8%	-38.9%	12.9%	50.1µM*
SMILES	L3MBTL1 block	HP1b chromo inh	JMJD2A Tudor	BAZ2B block	Sfp PPTase inh	G9a block
Cc1cc(NC(=O)CSc2nc(-c3ccccc3)nc3c2c(=O)n(C)c(=O)n3C)no1	9.4%	23.4%	-6.2%	-2.2%	5.8%	.
Cn1cccc1C(=O)Nc1ccc(Cl)c(S(=O)(=O)N2CCCCC2)c1	-7.8%	-7.9%	?	.	.	.
Cc1ccc(C(=O)/C=C/c2cn(CC(O)CN3CCc4ccccc43)c3ccccc23)cc1 (stereo unspecified)	.	-20.5%	25.1µM*	?	.	12.6µM*
CCc1ccccc1N(c1nc(-c2ccc(OC)c(OC)c2)no1)c1nc(-c2ccc(OC)c(OC)c2)no1	.	21.5%	-11.6%	-11.2%	.	-2.6%[59 µM]
CCOC(=O)C1CCCN(C2CC(=O)N(c3ccc(C)c(C)c3)C2=O)C1 (stereo unspecified)	21.8%	30.3%	-9.8%	0.6%	8.4%	-42.7%[59 µM]
COC(=O)CCCN1C(=O)NC(c2ccc(-c3ccccc3)cc2)C(C(=O)OCc2ccccc2)=C1C (stereo unspecified)	35.0%	8.9%	-17.4%	.	.	.
Cc1ccc(CSc2nc3ccc(NC(=O)CC(C)C)cc3s2)cc1	.	30.1%	-7.0%	-12.1%	.	2.3%[59 µM]
O=C(CSc1ccc(Cl)cc1)NCC1CCCO1 (stereo unspecified)	.	24.9%	4.3%	5.0%	13.3%	-1.3%
CCCCC(=O)Nc1cc(Cl)ccc1C(=O)O	-2.3%	45.5%	5.1%	?	10.5%	25.1µM*
COc1cc(NC(=O)CSC2=Nc3ccccc3N=C(c3ccc(F)cc3)C2)cc(OC)c1	.	11.0%[57 µM]	-11.8%	1.1%	.	-1.8%[59 µM]
O=S(=O)([N-]c1nc2ccccc2nc1-n1cc[n+](Cc2ccccc2)c1)c1ccc(Br)cc1	-2.4%	42.7%	-13.2%	-0.3%	1.2%	-3.6%[12.7 µM]
c1ccc(CCN(Cc2ccccc2)C2CCN(C3CCCC3)CC2)cc1	.	?	2.24µM*	50.1µM*	50.1µM*	50.1µM*
Cc1ccc(-c2nnn(CC(=O)N(CC(=O)NCCC(C)C)c3ccc(F)cc3)n2)cc1	.	30.3%	-6.2%	-3.1%	.	8.2%[59 µM]
Cc1cc(C)nc(N/N=C/c2ccc(N3CCOCC3)cc2)n1	2.6%	32.1%	-10.5%	-14.6%	23.9%	30.4%
CCN(CC(=O)Nc1ccc(NC(C)=O)cc1)C(=O)CSCc1c(C)noc1C	11.9%	24.2%	-2.8%	4.5%	.	10.5%[0.501 µM]
CCNc1nc(NCC)nc(C(=O)NN)n1	3.98µM*	57.5%	39.8µM*	2.82µM*	-8.1%	7.6%[59 µM]
O=C1CC(c2ccccc2)CC(=O)C1CS(=O)(=O)c1ccccc1 (stereo unspecified)	.	44.8%	-20.1%	-32.2%	-51.4%	3.16µM*
CC(=O)Oc1cc2oc(=O)cc(C)c2cc1OC(C)=O	-3.1%	26.2%	-34.3%	50.1µM*	79.4µM*	0.501µM*
O=C(O)c1cccc2c1C(=O)c1ccc(-c3ccc(Cl)c(C(F)(F)F)c3)cc1S2(=O)=O	-1.9%	15.1%	79.4µM*	?	.	15.9%[2.33 µM]
COc1cc(C(c2oc(CO)cc(=O)c2O)c2oc(CO)cc(=O)c2O)cc(OC)c1OC	-29.1%	55.2%	?	50.1µM*	-25.2%	11.2µM*

Screening results as filed in PubChem.
